These results are taken from article PMC4552634, “A New Set of Chemical Starting Points with Plasmodium falciparum Transmission-Blocking Potential for Antimalarial Drug Discovery” (PLoS ONE, 2015).

Usually % Inhibition stands for the relative decrease from the control value, in per cent.

Structures are written as SMILES. Hit rate of the full screen: of about 13,000 compounds, about 3,200 (25%) showed an effect of 50% or more. Some of the results follow.

The test system of the experiment is P. falciparum stage V gametocytes. Further details: BacTiter-Glo ATP luminescence viability of purified stage V gametocytes in 384-well plates, per cent inhibition versus DMSO. To be noted: 48 h, 5 µM; inhibitor.
In the case of `CN1CCC(NCc2cccc(-c3ccc(S(=O)(=O)NCCc4ccccn4)c(F)c3)c2)CC1` [TCMDC-132220], the “% Inhibition” value is given as 17%.

With `C[C@@H](Oc1cc(-n2cnc3ccc(NC(=O)CCN4CCCCC4)cc32)sc1C(N)=O)c1ccccc1Cl` [TCMDC-135971], the “% Inhibition” value amounted to 64.1%. In the case of `Cc1cccc2nc(-c3ccc(-c4cccc(CNCc5ccccc5)c4)s3)[nH]c12.O=C(O)C(F)(F)F` [TCMDC-132703] it was -30.5%; in that of `Cc1cc(N/N=C/c2ccccc2[N+](=O)[O-])c2cccc(C)c2n1` [TCMDC-142073], -15.7%; in that of `O=C(NCCCCN1CCC(c2ccc(-c3ccco3)cc2)CC1)c1ccc(NC(=O)c2ccc(Cl)cc2)cc1` [TCMDC-138321], 113.6%. With `OCCC1CCN(Cc2ccc(-c3ccc(-c4nc5ccccc5[nH]4)cc3)cc2)CC1` [TCMDC-133905], the “% Inhibition” value is -1.76%.

Take `CSc1cccc(Nc2nc3ccc(S(=O)(=O)NC(C)C(C)C)cc3n2[C@H](C)C(C)(C)C)c1` (stereo partly drawn) [TCMDC-136239]: the “% Inhibition” value amounted to -63.84%. In the case of `Cc1cc(-c2cccc(CNC3CCN(C)CC3)c2)ccc1S(=O)(=O)NCCc1ccccn1` [TCMDC-132381] it was 33.36%; in that of `COc1ccccc1CCCN1C(=O)C(c2ccccc2)(c2ccccc2)N=C1N` [TCMDC-136504], -6.463%.

For `Cc1nnsc1C(=O)Nc1ccc(-c2ccc(-c3nc4cccc(C)c4[nH]3)s2)cc1` [TCMDC-137090], the “% Inhibition” value was determined as 0.4196%. Consider `O=[N+]([O-])c1ccc(C2=NN(S(=O)(=O)c3c(Cl)cc(Cl)cc3Cl)CCCC2)cc1` [TCMDC-135423], for which the “% Inhibition” value was -33.18%. With `COc1ccc2nccc([C@@H](O)CN3CCC(NCc4cc5sccc5nc4C(F)(F)F)CC3)c2c1` [TCMDC-141152], the “% Inhibition” value stood at 4.239%. For the compound `CCN(CC)CCCC(C)Nc1c2ccccc2nc2c1ccc1ccccc12` (stereo not drawn) [TCMDC-137517], the “% Inhibition” value amounted to 51.71%.

In the case of `COc1ccc(NC(=O)/C=C/c2ccccc2Cl)cc1OCCN1CCC(O)(c2ccc(Cl)c(C(F)(F)F)c2)CC1` [TCMDC-140918], the “% Inhibition” value worked out at -10.77%. In the case of `O=c1cc(NCCCNCc2cccc(OC(F)(F)F)c2)[nH]c2ccccc12` [TCMDC-139418] it was 80.26%; in that of `O=C(NC1CCN(Cc2ccccc2O)C1)c1cccc(C(F)(F)F)c1` (stereo not drawn) [TCMDC-141744], -4.979%; in that of `Cc1ccc(CN2CCN(Cc3cccc(NC(=O)c4cccs4)c3)CC2)cc1C` [TCMDC-141888], 86.1%. With `O=C(NCc1ccc(C(=O)NC2CCCCC2)cc1)c1ccc(O)c(-c2ccc(Cl)c(Cl)c2)c1` [TCMDC-140825], the “% Inhibition” value is given as -4.793%. The figure for `Cc1ccccc1C1CCN(C2CCC(NC(=O)/C=C/c3ccc(C(F)(F)F)cc3)CC2)CC1` (stereo not drawn) [TCMDC-133511] is -86.18%; for `Oc1ccc(CCNc2nc(NCCCOc3ccccc3-c3cccc(C(F)(F)F)c3)nc(N3CCNCC3)n2)cc1` [TCMDC-134134] it is 10.32%. In the case of `CCOC(=O)c1nc2ccc(SC3CCCCC3)cn2c1Br` [TCMDC-138030], the “% Inhibition” value is listed as 0.4377%. Regarding `N#Cc1cccc(/C=C/C(=O)NC2CCC(CCN3CCc4ccc(-c5cnccn5)cc4CC3)CC2)c1` (stereo not drawn) [TCMDC-140238], the “% Inhibition” value is -55.93%. As for `CCCCN(CCCC)CCCCNc1c2ccccc2nc2ccccc12` [TCMDC-137461], the “% Inhibition” value worked out at 102%. In the case of `O[C@H](c1cc(C(F)(F)F)nc2c(C(F)(F)F)cccc12)[C@@H]1CCCCN1` [TCMDC-123920] it was 23.74%. The figure for `CC[C@H]1CN2CC[C@H]1C[C@H]2[C@H](O)c1cc(N2CCC3CCCCC3C2)nc2ccc(OC)cc12` (stereo partly drawn) [TCMDC-141440] is 90.7%; for `CCc1cn2c3c(cc(C(=O)N[C@@H](Cc4ccccc4)[C@H](O)CNCc4cccc(C)c4)cc13)N(C)S(=O)(=O)CC2` [TCMDC-135923] it is 15.33%; for `CCNc1cc(C(=O)N[C@@H](Cc2ccccc2)[C@H](O)CNC(C)(C)Cc2ccccc2)cc(N2CCCC2=O)c1` [TCMDC-134567] it is 5.299%. In the case of `O=C(NCC1CCC(CNCCc2ccccc2)CC1)Nc1ccc(Cl)c(Cl)c1` (stereo not drawn) [TCMDC-140704] it was -8.295%. For `CC(C)c1ccc(NC(=O)Nc2ccc(Cn3ncc(N4CCCNCC4)c(Cl)c3=O)cc2)cc1` [TCMDC-133325], the “% Inhibition” value worked out at -40.87%. For the compound `Fc1ccc2[nH]c(-c3ccc(-c4ccc(CN5CCC(CCN6CCCCC6)CC5)cc4)cc3)nc2c1` [TCMDC-133924], the “% Inhibition” value was 105.4%. The figure for `FC(F)(F)Oc1cccc(CNc2noc(-c3sccc3Br)n2)c1` [TCMDC-134186] is 1.419%; for `CC(C)Nc1cc(C(=O)N[C@@H](Cc2ccccc2)[C@H](O)CNC2CCCCC2)cc(N2CCCCS2(=O)=O)c1` [TCMDC-135203] it is 21.45%. On to `Cc1cc(NC(=O)Nc2cccc(C#N)c2)c2ccccc2n1` [TCMDC-138953], for which the “% Inhibition” value is given as 4.681%.

For the compound `NCC(NC(=O)c1ccc(-c2c[nH]c3ncccc23)s1)c1ccccc1` (stereo not drawn) [TCMDC-134154], the “% Inhibition” value is reported as -44.12%. In the case of `COc1cc(CNCCCCCCNCc2cc(OC)c(OC)c3ccccc23)c2ccccc2c1OC` [TCMDC-137981] it was 104.3%. On to `O=C(Nc1ccc(-c2ccc(-c3nc4ccc(C(F)(F)F)cc4[nH]3)cc2)cc1)Nc1ccc(F)c(F)c1F` [TCMDC-133223], for which the “% Inhibition” value is on record as -19.68%. In the case of `NC1CCN(Cc2cccc(-c3ccc(-c4nc5ccc(C(F)(F)F)cc5[nH]4)cc3)c2)C1` (stereo not drawn) [TCMDC-133837], the “% Inhibition” value is 42.56%.

For `COc1ccc2nc(Nc3nc(-c4ccccn4)cs3)sc2c1` [TCMDC-125541], the “% Inhibition” value was 1.427%. In the case of `C(=C(c1cccs1)c1cccs1)c1ccc(CNC2CCN(Cc3ccccc3)CC2)cc1` [TCMDC-138647] it was 92.91%. As to `c1ccc(CCNc2nc(NCC(c3ccccc3)c3ccccc3)c3[nH]cnc3n2)cc1` [TCMDC-131858], the “% Inhibition” value is recorded as -2.796%. In the case of `CC1(C)N=C(N)N=C(N)N1O` [TCMDC-131576], the “% Inhibition” value came to -2.875%. The figure for `OCc1ccc2nc3c(cc2c1)-c1cccc2cccc-3c12` [TCMDC-137756] is 2.597%; for `CCN(CC)CCCSc1ccc(-c2ccc(SCCCN(CC)CC)cc2)cc1` [TCMDC-131824] it is 99.62%; for `CN(C)CCCNC(=O)c1ccccc1Sc1ccccc1C#N` [TCMDC-137689] it is -3.028%.

Regarding `COc1ccc(Cc2nc(N=C(N)Nc3ccccc3)ccc2OC)cc1` [TCMDC-138959], the “% Inhibition” value is 88.7%.
